The list is not random: actives were taken first. Their share in the collection is about 2.9%.
ADAM17 inh: ADAM17 inhibitors, primary screen, biochemical, QFRET | Disintegrin and metalloproteinase domain-containing protein 17 (Homo sapiens), P78536 | recombinant ADAM17, EDANS/DABCYL FRET peptide cleavage | inhibition, % at 6.95 µM | 0.83% of 370,000 active | AID 720648, 2013;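 active means inhibition above the mean of compounds lying between control limits plus 3 SD, set per campaign, cut at about 8.5% in these data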
KLK7 zymogen act: proKLK7 zymogen activators, primary screen, biochemical, fluorescence intensity. purified proKLK7, EDANS-DABCYL substrate fluorescence; 100% is mature enzyme control, 0% vehicle. activation, % at 7 µM. 0.9% of 370,000 active;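 active means activation above the mean of all tested compounds plus 3 SD, computed per campaign excluding outliers beyond control limits, cut at about 13% in these data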
ADAM10 inh: human ADAM10 inhibitors, primary screen, biochemical, QFRET, HTS | Disintegrin and metalloproteinase domain-containing protein 10 (Homo sapiens), O14672 | recombinant ADAM10, EDANS/DABCYL FRET peptide cleavage, 3 h | inhibition, % at 7 µM | 0.62% of 370,000 active | AID 720582, 2013;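 active means inhibition above a per-campaign cutoff equal to the mean of compounds falling between control-based bounds plus 3 SD, cut at about 20% in these data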
PLC-gamma1 inh: PLC-gamma1 enzyme inhibitors, primary screen, biochemical, fluorescence, purified enzyme; inhibition, % at 12.2 µM; 0.84% of 370,000 active; fluorogenic substrate; AID 720700, 2013; 1-phosphatidylinositol 4,5-bisphosphate phosphodiesterase gamma-1 (Homo sapiens), P19174; in the data active means inhibition above about 9.5%
Target sequence (P19174 whole entry, looked up): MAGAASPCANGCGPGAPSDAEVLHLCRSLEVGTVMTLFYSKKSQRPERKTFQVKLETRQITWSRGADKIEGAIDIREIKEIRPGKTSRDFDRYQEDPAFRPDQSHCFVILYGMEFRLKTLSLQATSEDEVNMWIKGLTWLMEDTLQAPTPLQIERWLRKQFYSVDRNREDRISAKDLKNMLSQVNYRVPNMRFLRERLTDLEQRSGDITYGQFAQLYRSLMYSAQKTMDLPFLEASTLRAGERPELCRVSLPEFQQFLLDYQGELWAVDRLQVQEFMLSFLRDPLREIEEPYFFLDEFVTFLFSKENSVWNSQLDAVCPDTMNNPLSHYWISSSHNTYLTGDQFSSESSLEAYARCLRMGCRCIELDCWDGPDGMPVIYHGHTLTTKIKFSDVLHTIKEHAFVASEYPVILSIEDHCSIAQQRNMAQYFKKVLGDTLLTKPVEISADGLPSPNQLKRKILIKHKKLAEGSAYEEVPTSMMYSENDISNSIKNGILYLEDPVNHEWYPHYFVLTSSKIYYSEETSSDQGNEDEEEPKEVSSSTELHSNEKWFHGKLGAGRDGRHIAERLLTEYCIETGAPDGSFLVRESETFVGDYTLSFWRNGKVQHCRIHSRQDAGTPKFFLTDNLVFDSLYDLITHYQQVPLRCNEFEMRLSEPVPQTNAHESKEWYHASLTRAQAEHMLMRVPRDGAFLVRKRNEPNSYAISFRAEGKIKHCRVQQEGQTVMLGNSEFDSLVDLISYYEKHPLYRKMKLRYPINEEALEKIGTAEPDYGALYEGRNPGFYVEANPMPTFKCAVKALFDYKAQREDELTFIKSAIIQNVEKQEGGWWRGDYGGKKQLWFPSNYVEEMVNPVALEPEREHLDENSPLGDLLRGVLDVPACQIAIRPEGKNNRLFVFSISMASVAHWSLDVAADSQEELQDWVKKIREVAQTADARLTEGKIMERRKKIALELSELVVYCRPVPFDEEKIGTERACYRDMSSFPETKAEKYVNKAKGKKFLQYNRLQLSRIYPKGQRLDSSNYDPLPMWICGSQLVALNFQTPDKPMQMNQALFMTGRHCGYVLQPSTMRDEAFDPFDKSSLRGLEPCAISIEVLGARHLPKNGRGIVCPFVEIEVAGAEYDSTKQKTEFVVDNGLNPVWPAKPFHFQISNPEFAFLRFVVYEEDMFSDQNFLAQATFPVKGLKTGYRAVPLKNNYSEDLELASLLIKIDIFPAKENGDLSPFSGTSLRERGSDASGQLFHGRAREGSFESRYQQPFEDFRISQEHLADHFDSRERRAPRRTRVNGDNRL
PLC-beta3 inh: human PLC-beta3 inhibitors, primary screen, biochemical, fluorescence | Purified PLC-beta3, fluorogenic substrate | inhibition, % at 12.2 µM | 0.18% of 370,000 active | AID 720704, 2013
PLCgamma1 ctr: PLC-gamma1 enzyme inhibitors, counter-screen for PLC-beta3 inhibitor project, biochemical, fluorescence; shares compounds with PLC-gamma1 inh; purified PLC-gamma1, fluorogenic substrate; inhibition, % at 12.3 µM; 3.1% of 3,300 active; in the data active means inhibition above about 9.5%
PLCb3 confirm: PLC-beta3 inhibitor confirmation, biochemical, fluorescence, purified enzyme. shares compounds with PLC-gamma1 inh. fluorogenic substrate fluorescence. inhibition, % at 12.3 µM. 1% of 3,300 active. AID 743261, 2014
Of the large screens only hits and unclear results are named; the others gave an inactive call (follow-up assays come after a bar, where shown). Unless noted, no stated cut-off is given here; in the data, active means inhibition above about 11%; inactive means the rest.

CCOC(=O)c1c(C)oc2cc(Br)c(OC)cc12	PLC-gamma1 inh 9.8 | PLCgamma1 ctr inactive | PLCb3 confirm inactive
COc1cc(/C(C)=N/NC(=O)CSc2nnc(C)s2)ccc1O	none
O=C(/C=C/c1cccc([N+](=O)[O-])c1)NCc1cccnc1	PLC-beta3 inh 11.2 | PLCgamma1 ctr inactive | PLCb3 confirm inactive
COCCNC(=O)Cn1nc(-c2ccc(Cl)cc2)c2ccccc2c1=O	PLC-gamma1 inh 11.6 | PLCgamma1 ctr inactive | PLCb3 confirm inactive
CCOc1ccccc1OCC(=O)NC1CCCCC1	PLC-gamma1 inh 11.2 | PLCgamma1 ctr inactive | PLCb3 confirm inactive
CCOC(=O)c1c(C)oc2ccc(O)c(CN3CCCCC3)c12	none
O=C1C=C[C@H]2CC[C@@H](O)[C@@H]1[C@@H]2Sc1ccccc1	PLC-gamma1 inh 10.3 | PLCgamma1 ctr inactive | PLCb3 confirm inactive
COc1ccc(OCC(=O)NC2CCCCCCC2)cc1	PLC-gamma1 inh 11.3 | PLCgamma1 ctr inactive | PLCb3 confirm inactive
CC(=O)Nc1ccc(S(=O)(=O)NCC(=O)OCC(=O)N2CCc3ccccc32)cc1	PLC-gamma1 inh 13 | PLCgamma1 ctr inactive | PLCb3 confirm inactive
O=C(c1ccco1)N1CCCC(N2CCN(c3cccc(C(F)(F)F)c3)CC2)C1 (stereo not drawn)	none
O=C(NCCc1nccs1)C1CCC(=O)N(Cc2cccc(C(F)(F)F)c2)C1 (stereo not drawn)	PLC-gamma1 inh 13 | PLCgamma1 ctr inactive | PLCb3 confirm inactive
COc1cc2c(c(OC)c1OC)[C@@]1(c3ccccc3)CCCC[C@H]1[C@@H]2NC(=O)C(F)(F)F	none
O=C(Nc1nc2ncccn2c1-c1ccc(F)c(F)c1)c1ccccc1	none
COc1cc2[nH]c(=O)n(C3CCCCC3)c(=O)c2cc1OC	PLC-gamma1 inh 13, PLC-beta3 inh 14 | PLCgamma1 ctr inactive | PLCb3 confirm inactive
CN(C(=O)c1cc2c(s1)-c1ccccc1S(=O)(=O)C2)c1ccccc1	none
C/C(=N\Nc1nc(-c2cc(C)ccc2C)cs1)c1cc2ccccc2oc1=O	PLC-gamma1 inh 10.4 | PLCgamma1 ctr inactive | PLCb3 confirm inactive
O=C1c2ccccc2C(=O)N1CCCCN(C(=O)c1ccc([N+](=O)[O-])cc1)c1ccc(Cl)cc1	PLC-gamma1 inh 12 | PLCgamma1 ctr inactive | PLCb3 confirm inactive
CC1Cn2c(CCc3ccccc3)nnc2S1 (stereo not drawn)	none
COc1ccc(/C=C(\NC(=O)c2ccccc2)C(=O)N/N=C/c2sccc2C)cc1	none
COc1ccc(-c2ccc(C)cc2)cc1[C@H]1[C@H]2C=CC[C@@H](C)[C@@H]2C(=O)N1Cc1ccccc1	PLC-beta3 inh 11 | PLCgamma1 ctr inactive | PLCb3 confirm inactive
COc1ccc(NC(=O)CN(C)C(=O)c2cn(-c3ccccc3)nc2-c2ccc(F)cc2)cc1	none
COC(=O)COc1ccc2c(=O)c(-c3ccccc3)coc2c1	none
N#CC1=C(N)NC(SCC(=O)c2ccc(Cl)cc2)=C(C#N)C12CCCC2	none
Cc1ccc(S(=O)(=O)N2[C@@H](c3ccc(Cl)cc3)C(C(=O)O)=CC[C@H]2c2ccc(Cl)cc2)cc1	PLC-gamma1 inh 9.8 | PLCgamma1 ctr inactive | PLCb3 confirm inactive
COC(=O)Cc1c(C)c2ccc(OCC(=O)N3CCC(C)CC3)c(C)c2oc1=O	none
COC(=O)N1CCCC1c1cccc2[nH]cc(C)c12 (stereo not drawn)	none
CCOC(=O)c1[nH]c2ccc(C)cc2c1N	none
O=C(c1ccncc1)N1CCCC(N2CCN(c3ccc(F)cc3)CC2)C1 (stereo not drawn)	PLC-gamma1 inh 10.7 | PLCgamma1 ctr inactive | PLCb3 confirm inactive
CC(C)CNC(=O)OCc1cn(Cc2ccc(C(F)(F)F)cc2)nn1	none
CC(=O)N1CCc2cc(S(=O)(=O)NC(C(=O)Nc3ccc4c(c3)OCCO4)C(C)C)ccc21 (stereo not drawn)	PLC-gamma1 inh 11 | PLCgamma1 ctr inactive | PLCb3 confirm inactive
CC(C)C[C@H](NC(=O)c1nccs1)C(=O)N1CCC[C@H]1C(=O)NCc1ccccc1	none
CN(C)c1ccc(CN(CC2CCCO2)C(=O)c2cc3ccccc3o2)cc1 (stereo not drawn)	none
COc1ccc(-c2csc(C(O)c3ccc(F)cc3)n2)cn1 (stereo not drawn)	none
Cc1cc(S(=O)(=O)Nc2ccc(C(=O)N3CCN(C(=O)c4ccco4)CC3)cc2)ccc1F	PLC-gamma1 inh 11 | PLCgamma1 ctr inactive | PLCb3 confirm inactive
CCn1cnnc1SCC(=O)Nc1ccccc1C(=O)NC1CC1	PLC-gamma1 inh 11, PLC-beta3 inh 11 | PLCgamma1 ctr inactive | PLCb3 confirm inactive
CC(=O)Nc1cccc(-c2nnc3n2CC(C)S3)c1 (stereo not drawn)	PLC-gamma1 inh 14.6 | PLCgamma1 ctr inactive | PLCb3 confirm inactive
CSc1nc(O)c(C(c2ccc(O)cc2)c2c(O)nc(SC)[nH]c2=O)c(=O)[nH]1	none
CCc1nc2c(OCc3ccc(Cl)cc3Cl)cccn2c1N(C)C(=O)c1ccccc1F	PLC-beta3 inh 11 | PLCgamma1 ctr inactive | PLCb3 confirm inactive
COC(=O)c1ccc(CSc2nnc(C)s2)cc1	PLC-beta3 inh 11 | PLCgamma1 ctr inactive | PLCb3 confirm inactive
Cc1ccc(OCC(=O)N2CCOCC2)cc1C	none
N#Cc1c(NC(=O)C2CC(c3ccccc3O)=NO2)sc2c1CCC2 (stereo not drawn)	PLC-gamma1 inh 14.1 | PLCgamma1 ctr inactive | PLCb3 confirm inactive
CCOC(=O)C1CCN(C(=O)CCn2c(=O)oc3ccccc32)CC1	PLC-gamma1 inh 9.6 | PLCgamma1 ctr inactive | PLCb3 confirm inactive
COc1ccc(C(=O)NN=C(Cc2ccccc2)Cc2ccccc2)cc1OC	PLC-gamma1 inh 11.1 | PLCgamma1 ctr inactive | PLCb3 confirm inactive
CC(C)Oc1cccc(C(=O)NC(=S)Nc2ccc(Cl)c(C(=O)O)c2)c1	PLC-gamma1 inh 10.4 | PLCgamma1 ctr inactive | PLCb3 confirm inactive
CC1C(=O)Nc2ccccc2N1C(=O)c1cccc(C(F)(F)F)c1 (stereo not drawn)	PLC-gamma1 inh 12.7 | PLCgamma1 ctr inactive | PLCb3 confirm inactive
CN(C)c1ccc(O)c2c1CC1CC3[C@@H](N(C)C)C(=O)C(C(N)=O)=C(O)[C@]3(O)C(=O)C1=C2O (stereo partly drawn)	PLC-gamma1 inh 16.5 | PLCgamma1 ctr inactive | PLCb3 confirm inactive
O=C(N[C@H](Cc1ccccc1)C(=O)NCc1ccc2c(c1)OCO2)[C@H]1O[C@@H](n2ccc(=O)[nH]c2=O)[C@H](O)[C@@H]1O	none

From PubChem
